Several values for one entry are separate records, joined by “and”; a condition that tells them apart may be missing. Equal values may be shown once. This is part of a sample that, as a whole, favours compounds with a hit. Of some 79,000 tested, about 15% had one in any assay. A number with no mark means an inactive call. Activity calls are given as the source filed them. Rule as the data show it: active = growth inhibition above about 70%; inactive = the rest.
Tests used:
[1] = NCI Yeast Anticancer Drug Screen. Data for the rad50 strain (AID 155);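 also: 0% = growth of vehicle-only cultures of the same strain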; conditions: S. cerevisiae rad50 strain growth inhibition; at 50.0 µM; stronger effect = higher value
Method in brief: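 Vehicle-treated cultures provide the reference for the growth inhibition reported for compound-exposed, repair-deficient yeast.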

[2] = NCI Yeast Anticancer Drug Screen. Data for the mec2-1 strain (AID 157); conditions: S. cerevisiae mec2-1 strain, at 50.0 µM, stronger effect = higher value
Method in brief: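 Using mec2-1 yeast: add compound, measure growth, express inhibition versus vehicle-treated cultures.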

[3] = NCI Yeast Anticancer Drug Screen. Data for the sgs1 mgt1 strain (AID 161);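 also: 0% = growth of cultures given vehicle only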; conditions: S. cerevisiae sgs1 mgt1 strain, at 50.0 µM, stronger effect = higher value
Method in brief: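 Growth of a repair-deficient yeast mutant was monitored after compound treatment and expressed as inhibition relative to vehicle-treated cultures.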

[4] = NCI Yeast Anticancer Drug Screen. Data for the cln2 rad14 strain (AID 165);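 also: 0% = growth equal to vehicle treated cultures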; conditions: S. cerevisiae cln2 rad14 strain, at 50.0 µM, stronger effect = higher value
Method in brief: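 Yeast strain cln2 rad14, bearing defects in cell cycle control and DNA repair, serves as the test system; values reflect growth inhibition compared with vehicle.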

[5] = NCI Yeast Anticancer Drug Screen. Data for the bub3 strain (AID 167); conditions: S. cerevisiae bub3 mutant strain, at 50.0 µM, stronger effect = higher value
Method in brief: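 Mutant yeast screening strain plus compound; vehicle-treated cultures serve as the 0% inhibition reference.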

[6] = NCI Yeast Anticancer Drug Screen. Data for the mlh1 rad18 strain (AID 175); conditions: S. cerevisiae mlh1 rad18 strain growth inhibition; at 50.0 µM; stronger effect = higher value
Method in brief: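 Steps: expose repair-defective yeast to compound; measure growth; express inhibition against vehicle-treated controls.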

SMILES | growth inhibition [1] | growth inhibition [2] | growth inhibition [3] | growth inhibition [4] | growth inhibition [5] | growth inhibition [6]
CC1=C/C(=N\[Se]c2ccccc2)C(=O)C(C)=C1 | 43.7% | 27.4% | 24% | -9.05% | 47.4% | 36.3%
O.O=[Se](=O)(O)O.[NH-]C1CCCCC1[NH-].[Pt+2] (stereo not drawn) | -16.1% | -16.9% | -16.1% | -21.5% | -36.1% | -55.5%
CSP(=S)(SC(C)C)SC(C)C | 13.7% | 5.75% | 13.2% | 3.8% | 0.5% | 29.3%
N.N.N.N.O=C([O-])C(=O)O.O=C([O-])C(=O)[O-].[Co+3] | -2.9% | 1.5% | -10.6% | 13.6% | 11.9% | -11.6%
O=Cc1ccccc1O.[Pr] | 29.1% | -24.4% | 37% | 8.4% | 24.4% | 28.6%
COc1cc(CC(N)Cc2c[nH]c3ccccc23)cc(OC)c1OC (stereo not drawn) | -5.2% | -5.8% | -4.85% | 24.6% | -25.3% | -3.35%
CC(=O)C(C(C)=O)C(C)=O.CC(=O)C(C(C)=O)C(C)=O.CC(=O)C(C(C)=O)C(C)=O.[Cr] | 25.2% | 2.8% | 11.2% | 7.25% | -3.6% | 5.25%
NC(Cc1ccccc1)c1ccccc1 (stereo not drawn) | 3.15% and -1.6% | -7.3% and -0.95% | 0.3% and -16.8% | -36% and -23.1% | 5.35% and 1.75% | 14.8% and -0.1%
CCCCN1COC2CCCCC21 (stereo not drawn) | 20.6% | -13.2% | -43.2% | -12.6% | -44.4% | -32.9%
CC(=O)[O][Pb]([CH3])([CH3])[CH3] | -28% | -35.9% | -12.4% | 6.7% | -55.5% | -20.8%
COC(=O)c1cccc2cc3cccc[n+]3cc12 | 3.7% | -5.5% | -9.3% | -35.3% | -1.05% | 0.75%
O=NNc1ncccn1 | -20.2% | -11.7% | 3.7% | 4.3% | -0.2% | -23%
[Cl][Sn]([Cl])([c]1ccccc1)[c]1ccccc1.c1ccncc1 | 96.8% (active) | 98.8% (active) | 98.8% (active) | 97.5% (active) | 98.1% (active) | 97.7% (active)
C=C(C(=O)OC1CC2CCC(C1)[N+]2(C)[O-])c1ccccc1 (stereo not drawn) | 7.4% | -6% | -19.4% | -2.95% | 3.1% | -23.3%
CCCCN(CCCC)CC(O)c1ccc(Br)cc1 (stereo not drawn) | 33.5% | 15.4% | 54% | 16.7% | 28.9% | 44.1%
O.O.O=C(O)CC(=O)O.[NH-]C1CCCCC1[NH-].[Pt+2] (stereo not drawn) | -25.4% | -5.3% | -20.4% | -18.9% | 2.75% | -28.6%
CSCC(NP1(=O)SC(NN=C2CCCCC2)=NC1(C)C)C(=O)O (stereo not drawn) | 12.2% | 3.95% | 2% | -5.5% | -0.15% | 18.6%
CCc1ccccc1C(C(=O)NC1CN2CCC1CC2)c1ccsc1 (stereo not drawn) | -10% | -28.8% | -43.3% | -21.2% | 8.05% | -23.1%
CCCCN(CCCC)CC(=O)c1ccc(Br)cc1 | 7.05% | 2.5% | 20.2% | -24.4% | 18% | 27.6%

SMILES | growth inhibition [1] | growth inhibition [2] | growth inhibition [3] | growth inhibition [4] | growth inhibition [5] | growth inhibition [6]
CCN(CC)C(=O)N1CC2CCC(C1)N2C | -4.6% | 3.55% | -6.9% | -5.45% | -9.95% | -10.2%
c1ccc2c(c1)oc1ccccc12 | 2.05% | 11.3% | 7.2% | -64.5% | 4% | -4.1%
CC(=O)SCCC(NC(=S)Nc1ccccc1)P(=O)(Oc1ccccc1)Oc1ccccc1 (stereo not drawn) | -17.9% | 10.3% | 8.35% | -11.9% | -7.1% | -10.3%
CN(C)CCc1ccc(O)cc1 | 3.9% and -2.85% | 4.2% and 2.8% | 10.1% and -3.15% | 5.55% and -16.4% | 2.85% and -2.9% | -0.85% and 4.85%
CN(N=O)C1=NC2(CCCCC2)P(=O)(NNc2ncccn2)O1 (stereo not drawn) | 0.9% | -17.9% | -15.2% | 9.85% | 11.2% | 13.1%
N#CC(C#N)=Cc1cccc(C=C(C#N)C#N)c1 | -0.55% | -3.65% | 12.9% | 8.3% | 0.65% | -24.6%
CC(=O)OC1CCC2(C)C(=CC=C3C4CCC(=O)C4(C)CCC32)C1 (stereo not drawn) | 5.85% and 8.55% | 44.6% and 36.8% | -5.15% and 3.5% | 3% and 2.9% | 35.1% and 34.3% | 22.5% and 10.2%
O=C1NC(=O)C(c2ccsc2)C(=O)N1 | -20.6% | -2.25% | -30.4% | -40.5% | 7.5% | 1.45%
Cc1ccc(S(=O)(=O)F)cc1 | 10.4% | -8.7% | 2.1% | -14.7% | -1.3% | 9.5%
CNC(=O)c1cn(C2OC(CO)C(O)C2O)c2ncnc(N)c12 (stereo not drawn) | -5.95% | 8.3% | 4.7% | -1.25% | -1.05% | 5.65%
C[CH2][Sn]([CH2]C)([O]C(=O)c1ccccc1F)[O]C(=O)c1ccccc1F | -8.75% | 27.6% | 4.1% | 22.6% | 22.8% | 28.1%
C1CC[N-]CC1.C1CC[N-]CC1.C1CC[N-]CC1.C1CC[N-]CC1.[Cl][Rh][Cl] | -12.5% | 28.6% | 8.5% | -13.9% | -58% | -18.4%
CCOC(=O)C(C)Br (stereo not drawn) | 15% | 5.3% | 28.3% | -24.7% | 44.6% | -8.2%
CN(C)CCO | -21.4% | 11.5% | 4.55% | -1.65% | 23.4% | 35.4%
C[N+](C)(C)CCNP(=O)(Oc1ccccc1)c1ccccc1 (stereo not drawn) | 4.15% | 5.55% | -22.5% | 1.35% | -1.55% | 21.6%
C[N+](CCCl)(CCCl)Cc1cc([N+](=O)[O-])cc([N+](=O)[O-])c1 | -6.05% | -3.05% | 8.9% | -8.6% | -1.25% | 5.95%
ClCCN(CCCl)c1ccc(/C=N/Nc2ccnc3ccccc23)cc1 | 96.2% (active) | 96.3% (active) | 96.8% (active) | 96.5% (active) | 87.2% (active) | 88.8% (active)
CCC1(CC)C(=O)NC(=O)N(C)C1=O | 33.4% | 10.2% | 31.5% | 28.8% | 8.25% | 24.7%
NC(=O)C(Cl)(Cl)CCl | 14.7% | -34.5% | -12.4% | 1.5% | -2.5% | 6.65%
